Laboratory results as given in the supplement of paper PMC3334620.
The full ranking holds about 33,000 sequences; the median of “E-score (-0.5 to 0.5)” is about -0.011, and the highest 2% start at about 0.28. Only a selection was taken, and the highest values are over-represented in it overall.

Molecular target: T1, Gcr1 (UniProt P07261)
T1 sequence: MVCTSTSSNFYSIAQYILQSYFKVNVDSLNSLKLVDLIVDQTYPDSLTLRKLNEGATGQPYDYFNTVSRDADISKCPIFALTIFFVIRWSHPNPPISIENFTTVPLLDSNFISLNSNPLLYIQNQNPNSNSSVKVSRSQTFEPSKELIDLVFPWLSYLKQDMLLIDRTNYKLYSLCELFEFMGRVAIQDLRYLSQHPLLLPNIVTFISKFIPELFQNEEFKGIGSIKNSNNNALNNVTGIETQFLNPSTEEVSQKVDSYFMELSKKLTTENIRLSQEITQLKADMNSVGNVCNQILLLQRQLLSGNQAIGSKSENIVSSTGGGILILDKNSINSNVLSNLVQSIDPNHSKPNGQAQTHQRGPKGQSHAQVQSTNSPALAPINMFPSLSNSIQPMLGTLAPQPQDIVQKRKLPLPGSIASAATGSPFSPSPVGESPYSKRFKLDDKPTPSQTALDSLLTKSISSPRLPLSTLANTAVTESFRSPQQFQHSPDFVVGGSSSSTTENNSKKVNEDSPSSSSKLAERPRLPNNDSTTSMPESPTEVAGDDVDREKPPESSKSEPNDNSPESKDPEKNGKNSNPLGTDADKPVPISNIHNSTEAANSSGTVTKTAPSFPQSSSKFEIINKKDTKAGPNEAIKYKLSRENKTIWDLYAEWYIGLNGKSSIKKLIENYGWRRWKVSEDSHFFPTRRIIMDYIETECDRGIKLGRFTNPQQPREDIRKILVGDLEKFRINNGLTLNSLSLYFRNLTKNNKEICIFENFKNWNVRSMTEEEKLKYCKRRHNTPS
Test: PBM E-score (8-mer binding enrichment) (E-score (-0.5 to 0.5)); higher = stronger / more preferred TF binding
Details: protein concentration: 100 nM; construct: GST-full length
Procedure: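 Universal 'all 10-mer' protein binding microarrays (Agilent AMADID 015681) probed with GST-tagged S. cerevisiae TFs (full-length or DBD) made by in vitro transcription/translation (PURExpress), about 100-200 nM. Bound TF was detected with fluorescent anti-GST. Each ungapped 8-mer (which stands for itself and its reverse complement) is scored by the PBM enrichment score (E-score), a modified Wilcoxon-Mann-Whitney statistic from -0.5 to +0.5, computed with the Universal PBM Analysis Suite. Scale: above 0.35 generally sequence-specific binding.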

Row | Sequence | PBM E-score
1 | AGTCTGTA | -0.152
2 | ATCTGGAA | 0.333
3 | CATCCAGA | 0.268
4 | ATTCCTGA | 0.299
5 | TGAGAAAA | 0.0932
6 | ACACAAAA | 0.141
7 | GGCACTCA | -0.189
8 | CAAGACAC | 0.0836
9 | CCACTACC | 0.125
10 | CGCAGAGC | -0.291
11 | CTATTGGC | 0.0102
12 | CAATTTGG | 0.222
13 | AGATGAGC | -0.102
14 | GGAACCTA | 0.401
15 | CCATACTA | 0.0399
16 | ATTCATAA | -0.0219
17 | CGTTCTAG | 0.0647
18 | ATATCCTC | -0.118
19 | AGCATCTG | 0.115
20 | GAGTCCCC | -0.0421
21 | ATCCCCCG | 0.175
22 | AACGGAGG | -0.167
23 | GGACGTCA | -0.115
24 | ACTGTCTC | -0.0499
25 | CCGGATCC | 0.279

Row | Sequence | PBM E-score
26 | GCCTACTA | 0.00583
27 | GAACCCCC | 0.0349
28 | ACGAAGCA | -0.12
29 | ATTAGGAG | 0.26
30 | GCGGAACC | 0.341
31 | AAAAGTGG | 0.381
32 | ACTGCCAT | 0.0395
33 | AGAAGCTA | 0.338
34 | AGTGGAGG | 0.082
35 | AACTGTAC | -0.166
36 | AAAGCCTC | -0.0619
37 | AAGGATGA | -0.116
38 | AGAAGCCG | 0.399
39 | CCAGAATA | 0.283
40 | AGGTATCC | 0.28
41 | GTGCCCCA | -0.0431
42 | CACTTCCA | 0.312
43 | CGACGCAC | -0.0398
44 | CATAGACG | 0.0886
45 | CGGAGTCC | 0.281
46 | ATTCCAAT | 0.299
47 | CAAGATTC | 0.122
48 | AAAAGGAA | 0.361
49 | ATGGCTTA | 0.0216
50 | TATGCCAA | -0.104

Row | Sequence | PBM E-score
51 | CGGGGTGC | 0.226
52 | GCGTATAA | 0.353
53 | CAAAGTGG | 0.00098
54 | GGCACCTA | 0.281
55 | CTTCCGGA | 0.347
56 | ACTGGAAT | 0.415
57 | TTCGCCAA | 0.0203
58 | CCCCTGTA | 0.284
59 | GCGTCTTA | 0.239
60 | AAAGCTGC | -0.123
61 | AGGCCGCA | -0.0993
62 | ATTTTAGG | 0.249
63 | GCCGCCAA | 0.125
64 | CACTCTGG | 0.0408
65 | CTTGGTGC | 0.116
66 | CAGGTATA | -0.0414
67 | CGCTGAGC | 0.0119
68 | GCAGGGGA | -0.102
69 | CGTAGACG | -0.0412
70 | ACTCAACA | 0.122
71 | GACAGGAC | 0.0783
72 | TGCTGCCA | -0.0494
73 | AAATTTTG | 0.088
74 | CAAGCCTC | -0.0336
75 | TAGCACCA | 0.323

Row | Sequence | PBM E-score
76 | CAGAAGAA | 0.212
77 | AGATGCCG | 0.273
78 | AATTAGGG | -0.012
79 | GCATCCTA | 0.4
80 | ACCTTCCC | -0.00014
81 | ACTGTATC | -0.275
82 | ACGCAGCC | 0.304
83 | TAAGCGGA | -0.143
84 | CTAAACGC | 0.0998
85 | AAGATGCG | 0.198
86 | GGGCGCGA | 0.187
87 | GCGCAGAC | -0.167
88 | CCGATTCA | -0.00017
89 | ACGGACGC | 0.14
90 | CACGCCTC | -0.0746
91 | ATAGAAGG | 0.0701
92 | GCCCTGGA | -0.0767
93 | ACACCCTA | -0.021
94 | ACGGCACG | -0.0602
95 | AGCTTCTG | 0.245
96 | ACTGGATG | 0.326
97 | ACGCGCCC | 0.352
98 | ACGCTTGA | 0.0746
99 | AAGCGTCA | -0.0114
100 | ACCCCGCC | 0.0633

Row | Sequence | PBM E-score
101 | ATTGCTAC | 0.11
102 | CTTCCACA | 0.349
103 | CGGGTCTA | 0.0247
104 | ACTCCTTA | 0.0309
105 | CTGGCACC | 0.392
106 | ATACTATA | -0.0912
107 | ACACTAGG | -0.176
108 | CCCAACGG | -0.0188
109 | GAGATTCC | 0.363
110 | AAAGCCCA | -0.0697
111 | CACCAAGG | 0.0974
112 | CGACGCCA | 0.157
113 | ATTGGGGC | 0.124
114 | ACGCTGCG | 0.086
115 | AAATAGGA | 0.335
116 | AATTTTTG | 0.1
117 | ATAGGAAA | -0.0777
118 | ACTGCCAC | 0.101
119 | CAGTCTAC | -0.0756
120 | GGAAGGCA | 0.0904
121 | GCTTACCA | -0.193
122 | CCTAGGTC | -0.17
123 | ACGCGCCA | 0.196
124 | CTGTCTTC | 0.00215
125 | CGACGCTA | 0.0406

Row | Sequence | PBM E-score
126 | AGGCTGCG | 0.138
127 | CCTATAGC | -0.0383
128 | ATTCAGGA | 0.282
129 | GGCATCAA | 0.0535
130 | CCCACTCC | 0.0066
131 | CCGGAAGC | 0.439
132 | CCGAACTC | -0.0172
133 | ACGGCTCA | -0.123
134 | GCCCGCCC | 0.0747
135 | ACCCGCTC | -0.0223
136 | CCCCACAG | -0.0776
137 | CAGACGCA | 0.175
138 | AGTTCCAC | 0.0854
139 | ATTAGTGG | 0.388
140 | GAAGTCAC | 0.00882
141 | CGCGGCTC | 0.117
142 | ATATTATG | 0.132
143 | AATACTGA | 0.0152
144 | CGGATGCA | 0.0929
145 | CAGAGGAA | 0.0251
146 | ACATGTGA | -0.0765
147 | GCACGCTA | -0.0819
148 | TGGATAAA | 0.11
149 | AACCAGAG | 0.0777
150 | TCTTCCAA | -0.0111

Row | Sequence | PBM E-score
151 | CGCCGCAC | 0.0199
152 | ACGTCCCA | -0.153
153 | ATAAGCTG | 0.15
154 | GCCGGAAC | 0.247
155 | GCTTCTAA | 0.116
156 | CATTGTTC | -0.0803
157 | CAGAAGCC | 0.306
158 | CCAAACAA | 0.213
159 | ATTTGCAC | 0.0134
160 | GCCACTGA | 0.237
161 | TAGCCTCA | -0.053
162 | CCGGATTC | 0.313
163 | CCAGCGTA | -0.178
164 | CGCTTCCG | 0.291
165 | ATAGGCTG | -0.0658
166 | ACGGTCGA | -0.354
167 | CACCTTAG | 0.141
168 | AAACCCGG | 0.0332
169 | CGACGCGC | 0.0401
170 | AGAATCTA | 0.219
171 | AACCCAGG | 0.056
172 | TAATGGCA | 0.295
